Results: PubChem BioAssay (NCI)
Where “and” joins values, the source holds several entries; their conditions need not be identical. Identical values can stand only once. This is part of a sample that, as a whole, favours compounds with a hit. Of some 83,000 tested, about 20% had one in any assay.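 Each cell line was grown in a 96-well plate and treated with one concentration of compound for 48 hours. Values below 10 were considered active.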 Calls of active or inactive are those of the source.

Legend:
Assay in all cases: NCI-60 one-dose screen, 48 h (100 = growth as untreated, 0 = no growth, -100 = all killed)
SR leukemia = conditions: 10 µM unless noted
RPMI-8226 leukemia = conditions: 10 µM
OVCAR-8 ovarian = conditions: 10 µM
OVCAR-5 ovarian = conditions: 10 µM
OVCAR-4 ovarian = conditions: 10 µM
SK-OV-3 ovarian = conditions: 10 µM
IGROV1 ovarian = conditions: 10 µM
OVCAR-3 ovarian = conditions: 10 µM
HS 578T breast = conditions: 10 µM
NCI/ADR-RES ovarian = conditions: 10 µM
T-47D breast = conditions: 10 µM
BT-549 breast = conditions: 10 µM
MDA-MB-435 melanoma = conditions: 10 µM
SW-620 colon = conditions: 10 µM
MCF7 breast = conditions: 10 µM
HCT-116 colon = conditions: 10 µM
HCC-2998 colon = conditions: 10 µM
KM12 colon = conditions: 10 µM

| Structure (SMILES) | growth (SR leukemia) | growth (RPMI-8226 leukemia) | growth (OVCAR-8 ovarian) | growth (OVCAR-5 ovarian) | growth (OVCAR-4 ovarian) | growth (SK-OV-3 ovarian) | growth (IGROV1 ovarian) | growth (OVCAR-3 ovarian) | growth (HS 578T breast) | growth (NCI/ADR-RES ovarian) | growth (T-47D breast) | growth (BT-549 breast) | growth (MDA-MB-435 melanoma) | growth (SW-620 colon) | growth (MCF7 breast) | growth (HCT-116 colon) | growth (HCC-2998 colon) | growth (KM12 colon) |
| --- | --- | --- | --- | --- | --- | --- | --- | --- | --- | --- | --- | --- | --- | --- | --- | --- | --- | --- |
| OCC(O)C(O)C(O)C(/C=N/Nc1ccccc1)=N/Nc1ccccc1 (stereo unspecified) | 58.8% (inactive) | 92.2% (inactive) | 92.6% (inactive) | 82.3% (inactive) | 93.1% (inactive) | 99.5% (inactive) | 83.4% (inactive) | 90.4% (inactive) | 79.7% (inactive) | 79.8% (inactive) | 57.9% (inactive) | 88.9% (inactive) | 78% (inactive) | 88.3% (inactive) | 88.3% (inactive) | 84.4% (inactive) | 84.2% (inactive) | 75.1% (inactive) |
| O=C(/C=C/c1ccccn1)c1ccccc1 | -15.7% (active) | 25.4% (inactive) | 28.9% (inactive) | 81% (inactive) | 47.2% (inactive) | 108% (inactive) | 46.1% (inactive) | 17.3% (inactive) |  | 35% (inactive) | 66.9% (inactive) |  | 52.4% (inactive) | -51.3% (active) | 15% (inactive) | -90.8% (active) | 62.9% (inactive) |  |
| O=C1NC(=O)c2cc([N+](=O)[O-])ccc21 | 95.3% (inactive) | 71.2% (inactive) | 94.4% (inactive) | 101% (inactive) | 117% (inactive) | 105% (inactive) | 103% (inactive) | 110% (inactive) | 127% (inactive) | 113% (inactive) | 103% (inactive) | 123% (inactive) | 105% (inactive) | 103% (inactive) | 107% (inactive) | 116% (inactive) | 102% (inactive) | 110% (inactive) |
| COc1c(O)cc2oc3cc(O)c(CC=C(C)C)c(O)c3c(=O)c2c1CC=C(C)C | 7.13% (active) | 49.9% (inactive) | 54.7% (inactive) |  | 82.2% (inactive) | 89% (inactive) | 75% (inactive) | 46.1% (inactive) | 73.3% (inactive) | 38.6% (inactive) | 48% (inactive) | 105% (inactive) | 70.1% (inactive) | 60.9% (inactive) | 16.8% (inactive) | 23.7% (inactive) | 42.1% (inactive) | 38.1% (inactive) |
| C[n+]1c2cc(N)ccc2cc2ccc(N)cc21 | 5.82% (active) and 0.679% (active) and -0.456% (active) |  |  | -5.86% (active) and 16.3% (inactive) and -3.49% (active) |  | 3.68% (active) [middle of 4 runs] | 16.7% (inactive) and 36.3% (inactive) and 12.2% (inactive) |  |  | 18.2% (inactive) [middle of 4 runs] | -14.1% (active) and -9.22% (active) and -15% (active) |  |  | 2.1% (active) [middle of 4 runs] | -3.9% (active) [middle of 4 runs] |  |  |  |
